Bioassay records: PubChem, NMMLSC
The list is not random: actives were taken first. Their share in the collection is about 0.92%.
LAP4-GFP MLPCN = modulators of TOR pathway LAP4-GFP in S. cerevisiae | S. cerevisiae LAP4-GFP multiplex, flow cytometry GFP, 3 h; median GFP as percent of DMSO wells | GFP response vs DMSO, % at 10 µM | 320,000 tested, 0.34% active;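 active = GFP response vs DMSO above a set limit, about the screen mean plus 3 SD, cut at about 150% in these data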
CIT2 TOR yeast = modulators of TOR pathway CIT2-GFP in S. cerevisiae | S. cerevisiae CIT2-GFP strain, flow cytometry, 3 h; 100 means same as DMSO wells | GFP response vs DMSO, % at 10 µM | 320,000 tested, 0.065% active | AID 2029;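 active = GFP response relative to DMSO above a set limit, near the screen mean plus 3 SD, cut at about 150% in these data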;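 also: ratio of well median GFP fluorescence to mean of DMSO wells on the plate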
RPL19A TOR yeast = alters RPL19A-GFP fluorescence in TOR pathway yeast screen | 330,000 tested, 0.3% active | AID 2025 | percent response vs DMSO, % at 10 µM | S. cerevisiae RPL19A-GFP strain, flow cytometry, 3 h; hits give low values;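 active = percent response vs DMSO below 50%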;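 also: median channel GFP fluorescence of the barcoded RPL19A-GFP strain; ratio of sample median GFP to plate DMSO average so 100% = DMSO; lower means less RPL19A-GFP as with rapamycin TOR inhibition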
AGP1-GFP MLPCN = alters AGP1-GFP fluorescence in TOR pathway yeast screen; AID 2066; 320,000 tested, 0.02% active; GFP response vs DMSO, % at 10 µM; S. cerevisiae AGP1-GFP multiplex flow cytometry, 3 h; GFP as percent of DMSO wells;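 active = GFP response relative to DMSO above a set limit, near screen average plus 3 SD, cut at about 150% in these data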;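 also: median GFP channel fluorescence of the gated AGP1 strain per well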
MEP2 TOR yeast = modulators of TOR pathway MEP2-GFP in S. cerevisiae; S. cerevisiae MEP2-GFP strain, flow cytometry GFP, 3 h; 100% = DMSO control level; 330,000 tested, 0.51% active; GFP response vs DMSO, % at 10 µM; AID 2016;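 active = GFP response versus DMSO above a set limit, roughly screen mean plus 3 SD, cut at about 180% in these data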;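 also: median GFP fluorescence of the barcode-gated MEP2-GFP cells per well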
LAP4 cherry2 = reconfirmed LAP4-GFP TOR pathway modulator in yeast | AID 2621 | 590 tested, 20% active | GFP response vs DMSO, % at 10 µM | shares compounds with LAP4-GFP MLPCN | S. cerevisiae LAP4-GFP strain, flow cytometry GFP, 3 h;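 active = GFP signal as percent of the solvent control above about 150%, meaning raised reporter expression, limit read from the data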;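 also: ratio of well median GFP fluorescence to plate DMSO mean so 100% = DMSO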
MEP2 cherry2 = second confirmation of modulators of TOR reporter MEP2-GFP in yeast. shares compounds with LAP4-GFP MLPCN. S. cerevisiae MEP2-GFP strain, flow cytometry GFP, 3 h. GFP response vs DMSO, % at 10 µM. 590 tested, 10% active. AID 2622;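 active = GFP signal above 150% of the solvent control wells, that is a rise of more than half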;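 also: median channel GFP fluorescence of all gated yeast cells per well; ratio of median GFP to plate DMSO average so 100% = DMSO level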
RPL19A GFP CP2 = yeast RPL19A-GFP TOR reporter modulation, second cherry pick; shares compounds with LAP4-GFP MLPCN; S. cerevisiae RPL19A-GFP strain, flow cytometry GFP, 3 h; hits give low values; 100% means same as DMSO wells; AID 2623; GFP response vs DMSO, % at 10 µM; 590 tested, 3% active;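 active = under 65% GFP response relative to DMSO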;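 also: median GFP channel fluorescence per well over the all cells gate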
CIT2-GFP pick2 = reconfirmed modulator of CIT2-GFP TOR reporter in yeast; 590 tested, 8% active; GFP response vs DMSO, % at 10 µM; AID 2624; S. cerevisiae CIT2-GFP strain, flow cytometry GFP, 3 h; DMSO control wells read 100%; shares compounds with LAP4-GFP MLPCN;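 active = GFP response vs DMSO above about 150%, limit read from the data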;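 also: median green fluorescence per well over all gated yeast cells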
AGP1 GFP CP2 = reconfirmed modulator of AGP1-GFP TOR reporter in yeast | 590 tested, under 10 active | percent response vs DMSO, % at 10 µM | shares compounds with LAP4-GFP MLPCN | AID 2643 | S. cerevisiae AGP1-GFP strain, flow cytometry GFP, 3 h;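 active = over 150 percent of DMSO response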;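 also: median GFP channel fluorescence over all cells without mother daughter split; sample median GFP divided by mean DMSO control so 100% equals DMSO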
Yeast autofluor = compound is autofluorescent in yeast s288c cells; 610 tested, under 10 active; shares compounds with LAP4-GFP MLPCN; fluorescence change (kMESF span) at 33 µM; AID 2757; S. cerevisiae s288c, 520 nm autofluorescence, flow cytometry, 3 h; hits give high values; zero means same as solvent-only cells;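 active = fluorescence span over the dose series, or activity score, above about 33, limit read from the data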
s288c autofl DR = counter-screen for autofluorescence of TOR hits in yeast s288c | shares compounds with LAP4-GFP MLPCN | S. cerevisiae s288c parental, compound autofluorescence, flow cytometry, 3 h | fluorescence change (span) at 33 µM | 110 tested, under 10 active | AID 488829;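 active = fluorescence change span, or the activity score built from it, above 25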
TORC1 bypass gr = compounds blocking wildtype yeast growth but not TORC1 bypass cells; shares compounds with LAP4-GFP MLPCN; S. cerevisiae BY4741 spot growth rating, 48-72 h; hits give low values; growth rating (0-3) at 30 µM; 120 tested, under 10 active;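 active = growth rating at most 1 for wild type yeast while the TORC1 bypass strain still grows fully, rated 3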
Starred values were filed as active, the others as inactive; / = no result shown.

SMILES | LAP4-GFP MLPCN | CIT2 TOR yeast | RPL19A TOR yeast | AGP1-GFP MLPCN | MEP2 TOR yeast | LAP4 cherry2 | MEP2 cherry2 | RPL19A GFP CP2 | CIT2-GFP pick2 | AGP1 GFP CP2 | others
Cc1ccc(NC(=O)C/C(N)=N/OC(=O)Nc2cccc(C)c2)cc1 | 99.8 | 105.8 | 99.2 | 99.2 | 110.5 | / | / | / | / | /
O=C(O)CCc1ccc(S(=O)(=O)Nc2ccccc2N2CCCCC2)cc1 | 101.4 | 89.1 | 97.0 | 94.8 | 101.4 | / | / | / | / | /
COc1ccc(OC)c(NC(=O)CN(C)S(=O)(=O)c2ccc(Cl)cc2)c1 | 121.7 | 94.0 | 97.5 | 100.4 | 96.1 | / | / | / | / | /
CC(=O)N1CCN(C(=O)COC(=O)CNC(=O)c2ccc(C)cc2)CC1 | 103.2 | 92.8 | 104.6 | 104.3 | 98.6 | / | / | / | / | /
COc1ccc(C(C(=O)NC2CCCC2)N(C(=O)c2ccoc2C)c2ccc(C)c(C)c2)cc1 (configuration not stated) | 92.3 | 96.5 | 99.1 | 93.6 | 108.3 | / | / | / | / | /
CC(=O)O[C@H]1C[C@@]2(C)[C@@H](C[C@@H](O)[C@H]3[C@@]4(C)CC[C@@H](O)[C@@H](C)C4CC[C@@]32C)/C1=C(\CCC=C(C)C)C(=O)O (some centres not stated) | 115.0 | 122.5 | 109.5 | 97.5 | 108.3 | / | / | / | / | /
COc1ccc(N=c2oc3cc(O)ccc3cc2C(=O)NCC2CCCO2)cc1 (configuration not stated) | 101.1 | 107.1 | 101.9 | 105.7 | 101.3 | / | / | / | / | /
CCOc1ccc(C(Nc2cccnc2)c2cc(Cl)c3cccnc3c2O)cc1 (configuration not stated) | 224.0* | 70.0 | 70.1 | 75.1 | 93.2 | / | / | / | / | / | Yeast autofluor=1.31
Cc1ccc2[nH]c(C)c(/C=C/c3cc[n+](C)cc3)c2c1 | 208.6* | 223.5* | 124.2 | 110.0 | 344.1* | / | / | / | / | / | Yeast autofluor=16.5
Cc1oc2cc([N+](=O)[O-])c(O)c([N+](=O)[O-])c2c1C(=O)c1ccc(Cl)cc1 | 119.6 | 75.7 | 95.0 | 91.3 | 91.5 | / | / | / | / | /
Cc1noc(C)c1NC(=O)N(C)C[C@@H]1Oc2ccc(NC(=O)Cc3cn(C)c4ccccc34)cc2CC(=O)N([C@H](C)CO)C[C@@H]1C | 82.6 | 93.4 | 98.5 | 88.6 | 91.6 | / | / | / | / | /
O=C(OCC(=O)N1CCN(C(=O)c2ccco2)CC1)c1cc(-c2ccccc2)nc2ccccc12 | 163.1* | 119.6 | 69.6 | 137.4 | 202.5* | 144.3 | 214.8* | 77.0 | 129.3 | 128.1 | Yeast autofluor=0.1
O=C(CNC(=O)c1ccccc1)OCC(=O)c1ccc(Cl)s1 | 189.8* | 90.7 | 95.6 | 83.2 | 108.8 | 101.2 | 103.1 | 98.9 | 100.1 | 98.8
CCCCC1OC23CCCCC2C(C#N)(C#N)C1(C#N)C(=N)O3 (configuration not stated) | 111.6 | 106.8 | 111.5 | 108.6 | 118.9 | / | / | / | / | /
O=C1N(c2ccccc2C(F)(F)F)O[C@]1(c1ccccc1)C1CCCCC1 | 84.6 | 99.1 | 95.2 | 71.0 | 89.3 | 106.7 | 101.5 | 105.5 | 115.3 | 106.9 | Yeast autofluor=-0.1
Cc1noc(C)c1C(=O)Nc1ccc(N(C)C)cc1 | 85.2 | 162.1* | 93.6 | 102.5 | 98.6 | 100.0 | 99.8 | 100.2 | 101.8 | 102.7
Cc1ccc(C(c2cc(Cl)c3cccnc3c2O)N2CCN(C)CC2)cc1 (configuration not stated) | 226.6* | 87.9 | 74.9 | 67.4 | 100.3 | / | / | / | / | / | Yeast autofluor=5.34;s288c autofl DR=2.76;TORC1 bypass gr=3
N#CCCN(Cc1ccccc1)C(=O)Nc1ccc(F)cc1 | 94.7 | 87.9 | 90.8 | 96.6 | 91.0 | / | / | / | / | /
O=C1NC(=Nc2ccccc2)SC1(CO)CO | 107.1 | 113.2 | 101.8 | 102.5 | 117.3 | / | / | / | / | /
O=C(Nc1ccccc1)ON=C1CCCC1 | 117.2 | 130.0 | 102.7 | 67.7 | 100.8 | 106.2 | 106.5 | 107.9 | 129.3 | 61.1 | Yeast autofluor=0.2
Cc1cc(-c2cc(C(=O)NC3CCCC3)on2)nc(NC2CCCC2)n1 | 134.9 | 85.7 | 91.7 | 82.3 | 85.5 | / | / | / | / | /
COc1ccc(C=C2C(=O)c3ccccc3C2=O)cc1O | 103.8 | 96.9 | 97.0 | 99.5 | 99.8 | 94.2 | 96.5 | 103.0 | 102.9 | 95.3 | Yeast autofluor=0.3
CC1CCN(C(=O)C(=O)c2cn(CC(=O)N3CCCC3)c3ccccc23)CC1 | 100.9 | 159.4* | 95.5 | 103.7 | 114.4 | 99.2 | 101.3 | 98.5 | 109.9 | 96.7
COc1ccc2c(/C=C/c3cc[n+](C)cc3)c[nH]c2c1 | 150.1* | 209.7* | 115.5 | 116.7 | 206.7* | / | / | / | / | / | Yeast autofluor=5.72
COc1ccc2c(c1)c(/C=C/c1cc[n+](C)cc1)cn2C | 137.9 | 196.0* | 117.6 | 117.9 | 214.1* | / | / | / | / | / | Yeast autofluor=6.83
SMILES | LAP4-GFP MLPCN | CIT2 TOR yeast | RPL19A TOR yeast | AGP1-GFP MLPCN | MEP2 TOR yeast | LAP4 cherry2 | MEP2 cherry2 | RPL19A GFP CP2 | CIT2-GFP pick2 | AGP1 GFP CP2 | others
Cc1ccc(S(=O)(=O)c2ccc([N+](=O)[O-])cn2)cc1 | 145.8 | 83.7 | 76.8 | 94.9 | 100.5 | / | / | / | / | / | Yeast autofluor=0.92;s288c autofl DR=0.57;TORC1 bypass gr=3
CCCCOc1ccc(C(=O)N(CC)CC(=O)NCc2cccs2)cc1 | 106.3 | 84.0 | 103.1 | 94.7 | 110.8 | / | / | / | / | /
CC(=O)N1c2ccc(S(=O)(=O)NCCC(=O)NCCc3ccc(C)cc3)cc2CC1C (configuration not stated) | 93.8 | 100.2 | 98.1 | 95.3 | 99.1 | / | / | / | / | /
CCCC(=O)N/C(N)=N/c1nc2ccccc2o1 | 115.5 | 78.2 | 85.6 | 88.0 | 96.7 | / | / | / | / | /
CC(Oc1ccc(Br)cc1)C(=O)NCC1(N2CCCCC2)CCCCC1 (configuration not stated) | 86.7 | 90.4 | 91.7 | 92.2 | 94.1 | / | / | / | / | /
C=CCOc1ccc(/C=N/n2nnnc2N)cc1OC | 112.2 | 101.8 | 103.8 | 114.2 | 97.2 | / | / | / | / | /
CNC(=O)c1c(O)c2cccc3c2n(c1=O)CCC3 | 89.4 | 91.7 | 101.4 | 87.7 | 96.2 | / | / | / | / | /
NC(=O)COc1ccc(C(=O)/C=C2/C(=O)Nc3ccccc32)cc1 | 103.3 | 108.5 | 93.8 | 104.7 | 90.9 | / | / | / | / | / | Yeast autofluor=0.91
CCn1cc(C(=O)Nc2ccc(OC)c(S(=O)(=O)N3CCCCC3)c2)c(=O)c2ccc(C)nc21 | 157.7* | 137.9 | 106.9 | 112.8 | 175.0* | 96.2 | 101.5 | 101.7 | 97.2 | 102.7
